Assay results as given in the supplement of paper PMC10849652.
About 8,800 targets were measured; listed, in parts, are those with a hit and a random draw of the rest. About 0.5% of all pairs of compound and target were hits.

Each target was assayed with C1=CC2=NC=CN=C2C=C1/C=C/3\C(=O)NC(=O)S3 (assay: log2 fold change, soluble protein after heating vs DMSO (PISA); higher = thermal stabilisation; K562 lysate, 10 uM; active = over 0.2 and 3.5 SD of the protein, either way, in both replicates (recomputed)).
Summary of the method: (§1)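 Values give the log-two fold change in thermal stability against solvent controls, from duplicates. Crude K562 extract at 1 mg/mL protein, made by dounce homogenisation in PBS pH 7.4 with 1 mM MgCl2, was treated with 10 μM compound for 30 min. After 3 min heating across 48°C-58°C, aliquots were pooled, adjusted to 0.5% NP-40 at 4°C and centrifuged at 21,000xg for 90 min. The supernatant was measured by TMTpro 16plex LC-MS/MS with channel sums equalised.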

Chain of UniProt Q9Y4X0 (Q9Y4X0 whole entry, looked up): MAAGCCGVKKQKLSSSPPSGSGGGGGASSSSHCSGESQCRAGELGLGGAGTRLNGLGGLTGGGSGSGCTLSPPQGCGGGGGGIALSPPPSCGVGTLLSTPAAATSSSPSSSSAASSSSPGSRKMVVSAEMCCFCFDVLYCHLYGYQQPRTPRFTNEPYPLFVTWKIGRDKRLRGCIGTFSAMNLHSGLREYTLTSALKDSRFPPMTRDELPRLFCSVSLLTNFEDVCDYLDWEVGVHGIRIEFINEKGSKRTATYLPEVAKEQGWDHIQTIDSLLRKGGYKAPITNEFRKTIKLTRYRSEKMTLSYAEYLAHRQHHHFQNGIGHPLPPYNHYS
Chain of UniProt Q8IZP0 (Q8IZP0 whole entry, looked up): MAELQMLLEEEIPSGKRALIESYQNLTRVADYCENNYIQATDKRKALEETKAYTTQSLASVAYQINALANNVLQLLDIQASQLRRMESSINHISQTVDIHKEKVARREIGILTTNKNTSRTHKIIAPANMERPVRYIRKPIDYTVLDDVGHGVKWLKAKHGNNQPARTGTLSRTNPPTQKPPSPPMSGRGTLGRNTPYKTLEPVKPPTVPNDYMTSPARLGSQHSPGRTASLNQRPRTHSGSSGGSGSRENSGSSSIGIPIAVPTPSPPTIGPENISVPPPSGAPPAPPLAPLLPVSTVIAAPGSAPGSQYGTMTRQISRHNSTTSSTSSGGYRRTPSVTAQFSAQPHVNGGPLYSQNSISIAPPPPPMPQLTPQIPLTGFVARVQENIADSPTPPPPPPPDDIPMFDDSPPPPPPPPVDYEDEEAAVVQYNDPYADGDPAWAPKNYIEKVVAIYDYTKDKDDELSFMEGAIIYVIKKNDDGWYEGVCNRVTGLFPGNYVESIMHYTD
Chain of UniProt O75843 (O75843 whole entry, looked up): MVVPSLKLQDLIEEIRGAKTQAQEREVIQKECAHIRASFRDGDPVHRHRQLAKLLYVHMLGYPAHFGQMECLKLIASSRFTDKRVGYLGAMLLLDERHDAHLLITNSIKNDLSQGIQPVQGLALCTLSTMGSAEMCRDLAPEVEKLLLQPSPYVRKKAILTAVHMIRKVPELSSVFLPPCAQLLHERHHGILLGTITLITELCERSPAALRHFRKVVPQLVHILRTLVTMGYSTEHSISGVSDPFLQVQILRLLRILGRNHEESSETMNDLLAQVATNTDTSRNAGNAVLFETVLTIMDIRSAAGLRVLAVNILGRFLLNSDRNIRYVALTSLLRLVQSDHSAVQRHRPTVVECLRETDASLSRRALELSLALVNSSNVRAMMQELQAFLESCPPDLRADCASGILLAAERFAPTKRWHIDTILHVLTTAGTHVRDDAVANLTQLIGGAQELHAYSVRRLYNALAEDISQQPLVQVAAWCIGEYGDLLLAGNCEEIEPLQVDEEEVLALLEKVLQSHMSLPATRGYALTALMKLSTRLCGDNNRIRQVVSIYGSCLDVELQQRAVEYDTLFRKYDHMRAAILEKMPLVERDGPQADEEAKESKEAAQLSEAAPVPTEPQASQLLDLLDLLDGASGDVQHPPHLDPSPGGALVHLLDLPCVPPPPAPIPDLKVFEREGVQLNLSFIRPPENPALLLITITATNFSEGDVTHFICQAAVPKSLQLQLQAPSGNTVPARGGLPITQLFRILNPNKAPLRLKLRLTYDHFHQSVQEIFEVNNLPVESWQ
Chain of UniProt P17707 (P17707 whole entry, looked up): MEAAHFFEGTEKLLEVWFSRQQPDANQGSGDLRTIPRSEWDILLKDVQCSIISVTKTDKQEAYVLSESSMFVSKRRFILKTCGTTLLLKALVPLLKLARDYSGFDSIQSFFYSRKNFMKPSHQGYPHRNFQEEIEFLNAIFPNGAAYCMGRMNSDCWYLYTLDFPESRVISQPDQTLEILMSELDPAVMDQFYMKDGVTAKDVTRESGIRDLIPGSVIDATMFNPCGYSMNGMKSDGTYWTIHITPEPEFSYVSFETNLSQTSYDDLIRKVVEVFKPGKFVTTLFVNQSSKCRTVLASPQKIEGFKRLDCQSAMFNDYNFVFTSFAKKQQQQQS
Chain of UniProt Q96NW4 (Q96NW4 whole entry, looked up): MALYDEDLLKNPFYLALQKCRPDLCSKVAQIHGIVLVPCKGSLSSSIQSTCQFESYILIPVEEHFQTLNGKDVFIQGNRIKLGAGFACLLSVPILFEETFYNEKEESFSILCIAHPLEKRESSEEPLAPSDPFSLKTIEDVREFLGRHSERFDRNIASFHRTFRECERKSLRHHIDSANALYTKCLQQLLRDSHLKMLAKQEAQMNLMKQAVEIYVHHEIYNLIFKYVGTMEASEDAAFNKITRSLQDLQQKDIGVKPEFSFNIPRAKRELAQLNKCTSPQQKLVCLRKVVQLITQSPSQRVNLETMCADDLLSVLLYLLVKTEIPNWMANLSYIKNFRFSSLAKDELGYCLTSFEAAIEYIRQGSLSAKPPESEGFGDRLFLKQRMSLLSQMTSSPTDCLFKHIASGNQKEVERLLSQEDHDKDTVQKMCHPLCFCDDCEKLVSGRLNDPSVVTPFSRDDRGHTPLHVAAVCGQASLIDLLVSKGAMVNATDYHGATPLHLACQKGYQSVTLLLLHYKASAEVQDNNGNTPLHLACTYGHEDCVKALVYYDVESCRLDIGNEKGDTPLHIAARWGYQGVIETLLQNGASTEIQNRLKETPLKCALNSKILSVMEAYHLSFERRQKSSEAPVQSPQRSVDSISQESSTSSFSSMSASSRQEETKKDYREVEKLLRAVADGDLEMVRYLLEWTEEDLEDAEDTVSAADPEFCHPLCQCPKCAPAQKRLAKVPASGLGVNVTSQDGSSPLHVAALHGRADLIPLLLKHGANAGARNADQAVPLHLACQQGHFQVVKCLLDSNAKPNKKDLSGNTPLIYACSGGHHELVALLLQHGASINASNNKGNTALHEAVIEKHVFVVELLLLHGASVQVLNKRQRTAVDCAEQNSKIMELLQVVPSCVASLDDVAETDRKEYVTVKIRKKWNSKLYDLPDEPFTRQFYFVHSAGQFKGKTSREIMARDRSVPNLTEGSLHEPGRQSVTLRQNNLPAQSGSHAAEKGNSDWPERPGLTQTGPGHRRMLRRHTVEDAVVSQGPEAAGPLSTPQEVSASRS
Chain of UniProt Q9BTT0 (Q9BTT0 whole entry, looked up): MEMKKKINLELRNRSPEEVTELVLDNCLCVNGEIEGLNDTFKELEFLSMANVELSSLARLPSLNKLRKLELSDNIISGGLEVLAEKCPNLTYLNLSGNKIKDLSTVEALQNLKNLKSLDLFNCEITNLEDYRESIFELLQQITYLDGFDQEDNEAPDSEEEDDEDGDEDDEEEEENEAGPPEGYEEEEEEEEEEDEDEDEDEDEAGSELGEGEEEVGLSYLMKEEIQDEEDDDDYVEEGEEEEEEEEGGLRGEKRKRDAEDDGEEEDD
Chain of UniProt P42684 (P42684 whole entry, looked up): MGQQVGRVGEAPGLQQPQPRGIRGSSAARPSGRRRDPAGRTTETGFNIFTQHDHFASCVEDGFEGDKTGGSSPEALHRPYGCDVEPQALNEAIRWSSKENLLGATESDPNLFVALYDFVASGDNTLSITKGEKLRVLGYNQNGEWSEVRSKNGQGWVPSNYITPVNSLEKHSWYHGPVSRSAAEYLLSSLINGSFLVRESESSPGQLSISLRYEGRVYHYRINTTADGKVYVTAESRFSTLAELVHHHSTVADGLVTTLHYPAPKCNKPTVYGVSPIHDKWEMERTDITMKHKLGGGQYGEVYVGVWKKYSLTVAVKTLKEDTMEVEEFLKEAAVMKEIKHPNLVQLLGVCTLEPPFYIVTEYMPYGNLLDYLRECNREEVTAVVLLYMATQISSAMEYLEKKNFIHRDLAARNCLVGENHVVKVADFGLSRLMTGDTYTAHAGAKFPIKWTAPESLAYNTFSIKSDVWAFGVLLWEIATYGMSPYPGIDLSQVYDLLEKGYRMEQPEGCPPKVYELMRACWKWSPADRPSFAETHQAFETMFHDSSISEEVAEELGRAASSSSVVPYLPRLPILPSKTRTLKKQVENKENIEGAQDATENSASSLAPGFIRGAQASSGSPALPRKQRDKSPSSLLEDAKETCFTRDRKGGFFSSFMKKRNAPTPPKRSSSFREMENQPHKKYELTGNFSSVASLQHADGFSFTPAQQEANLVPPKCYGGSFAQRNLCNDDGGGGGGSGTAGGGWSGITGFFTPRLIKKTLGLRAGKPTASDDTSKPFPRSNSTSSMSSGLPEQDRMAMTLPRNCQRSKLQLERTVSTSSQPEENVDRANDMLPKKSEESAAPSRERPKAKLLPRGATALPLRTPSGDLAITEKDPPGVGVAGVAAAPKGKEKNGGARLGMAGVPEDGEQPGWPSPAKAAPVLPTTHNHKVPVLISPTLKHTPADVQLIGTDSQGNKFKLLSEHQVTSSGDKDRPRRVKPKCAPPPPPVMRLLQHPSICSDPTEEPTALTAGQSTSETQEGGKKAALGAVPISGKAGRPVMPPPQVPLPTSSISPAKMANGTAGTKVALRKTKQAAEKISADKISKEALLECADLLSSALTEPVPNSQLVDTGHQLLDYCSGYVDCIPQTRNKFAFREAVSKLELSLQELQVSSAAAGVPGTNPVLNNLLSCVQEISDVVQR
Chain of UniProt P09110 (P09110 whole entry, looked up): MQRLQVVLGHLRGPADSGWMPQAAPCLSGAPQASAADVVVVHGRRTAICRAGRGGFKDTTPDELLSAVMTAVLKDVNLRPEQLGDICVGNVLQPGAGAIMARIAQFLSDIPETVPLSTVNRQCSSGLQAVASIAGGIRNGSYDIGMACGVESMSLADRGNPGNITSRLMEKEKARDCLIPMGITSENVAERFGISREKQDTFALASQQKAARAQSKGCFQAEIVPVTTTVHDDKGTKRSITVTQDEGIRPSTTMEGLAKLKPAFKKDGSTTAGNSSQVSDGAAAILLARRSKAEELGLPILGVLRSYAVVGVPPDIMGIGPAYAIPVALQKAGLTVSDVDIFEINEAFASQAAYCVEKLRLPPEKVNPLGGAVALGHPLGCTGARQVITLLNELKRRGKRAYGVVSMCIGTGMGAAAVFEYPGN

log2 fold change, inactive:
ANXA5 (UniProt P08758) -0.016
ANKRD27 (UniProt Q96NW4) -0.033
AMMECR1 (UniProt Q9Y4X0) 0.004
AP1G2 (UniProt O75843) -0.07
ASPH (UniProt Q12797) -0.011
ABI1 isoform 9 (UniProt Q8IZP0) -0.007
ABL2 (UniProt P42684) -0.013
AMD1 (UniProt P17707) 0.055
ANKRD52 (UniProt Q8NB46) 0.021
ANP32E (UniProt Q9BTT0) 0.012
AKT1 (UniProt P31749) 0.019
ACAA1 (UniProt P09110) 0.03
AFF4 (UniProt Q9UHB7) 0.021

What follows are targets tested with C1=CC=C(C=C1)C2=NC(=C(N2)C3=CC=NC=C3)C4=CC(=C(C=C4)Cl)O in the same assay as above.
Summary of the method: as §1

log2 fold change, inactive:
ADRM1 (UniProt Q16186) 0.018
ADD1 isoform 3 (UniProt P35611) -0.004
AGGF1 (UniProt Q8N302) 0.018
ANKRD40 (UniProt Q6AI12) 0.065
AIMP1 isoform 2 (UniProt Q12904) 0.021
AMPD3 isoform 4 (UniProt Q01432) -0.004
AGTPBP1 (UniProt Q9UPW5) -0.053
AIFM2 (UniProt Q9BRQ8) 0.117
ARL1 (UniProt P40616) -0.013
ACSL1 (UniProt P33121) 0.025
ACTBL2 (UniProt Q562R1) 0.004
ALG13 (UniProt Q9NP73) 0.047
AGPS (UniProt O00116) -0.039
ARL15 (UniProt Q9NXU5) -0.033
ALDH2 (UniProt P05091) -0.016
ADAM17 (UniProt P78536) 0.044
ABCF2 isoform 2 (UniProt Q9UG63) 0.018
AK4 (UniProt P27144) 0.015
ABCD3 (UniProt P28288) -0.075
ADAMTS5 (UniProt Q9UNA0) 0.049
ABHD16A (UniProt O95870) 0.015
AGO4 (UniProt Q9HCK5) 0.009
ALDH1B1 (UniProt P30837) 0.009
ANXA5 (UniProt P08758) -0.023
ANKRD27 (UniProt Q96NW4) 0.02
AMMECR1 (UniProt Q9Y4X0) -0.009
AP1G2 (UniProt O75843) 0
ASPH (UniProt Q12797) 0.006
ABI1 isoform 9 (UniProt Q8IZP0) 0.009
ABL2 (UniProt P42684) 0.045
AMD1 (UniProt P17707) 0.061
ANKRD52 (UniProt Q8NB46) 0.013
ANP32E (UniProt Q9BTT0) -0.004
AKT1 (UniProt P31749) 0.059
ACAA1 (UniProt P09110) -0.036
AFF4 (UniProt Q9UHB7) 0.048
